Screens (PubChem)
Sampled rows, rich in hits. Any-hit rate of the full collection: about 3.5%.
CRE Fsk mod – CRE-bla signaling modulation under forskolin stimulation; CHO CRE-bla reporter (cAMP response element driving beta-lactamase), forskolin EC10, beta-lactamase ratio; Potency, µM (doses to about 38.2 µM), for the others: at the highest dose activity change, negative = inhibition, hits mostly activators; AID 662; 71,000 compounds, 2.5% hits; active = well fitted activation curve with a large enough effect in the signal ratio, with a control signal flat, not every such curve was filed as active; inconclusive = small, poorly fitted or top-dose-only effect, or effect the other way, or a change in a side signal; the % refers to the signal ratio; note: % of control where 0% means no effect
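Forskolin analogue NKH 477 at EC10 stimulated CRE-driven beta-lactamase in CHO cells alongside compound dilution series. Beta-lactamase was measured with CCF4, excitation 405 nm, emission ratio 460/530 nm.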
TSHR agonist – activates the human thyroid stimulating hormone receptor. P16473. HEK293-CNG-TSHR cells (CNG channel as cAMP sensor), membrane potential dye, cAMP. Potency, µM (titrated, usually from 57.1 µM), without a hit: at the top dose activation, most hits filed as activators. 73,000 compounds, 0.48% hits. AID 926; active = well fitted activation curve with a large enough effect in the main read-out, with a control signal flat, not every such curve was filed as active; inconclusive = small, poorly fitted or top-dose-only effect, or a change in a side signal; inactive = no such curve, though single readings can be large or run the other way; % of control where 0% means no effect;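 note: the control signal comes from parental cells without the receptor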
Target sequence (P16473 whole entry, looked up): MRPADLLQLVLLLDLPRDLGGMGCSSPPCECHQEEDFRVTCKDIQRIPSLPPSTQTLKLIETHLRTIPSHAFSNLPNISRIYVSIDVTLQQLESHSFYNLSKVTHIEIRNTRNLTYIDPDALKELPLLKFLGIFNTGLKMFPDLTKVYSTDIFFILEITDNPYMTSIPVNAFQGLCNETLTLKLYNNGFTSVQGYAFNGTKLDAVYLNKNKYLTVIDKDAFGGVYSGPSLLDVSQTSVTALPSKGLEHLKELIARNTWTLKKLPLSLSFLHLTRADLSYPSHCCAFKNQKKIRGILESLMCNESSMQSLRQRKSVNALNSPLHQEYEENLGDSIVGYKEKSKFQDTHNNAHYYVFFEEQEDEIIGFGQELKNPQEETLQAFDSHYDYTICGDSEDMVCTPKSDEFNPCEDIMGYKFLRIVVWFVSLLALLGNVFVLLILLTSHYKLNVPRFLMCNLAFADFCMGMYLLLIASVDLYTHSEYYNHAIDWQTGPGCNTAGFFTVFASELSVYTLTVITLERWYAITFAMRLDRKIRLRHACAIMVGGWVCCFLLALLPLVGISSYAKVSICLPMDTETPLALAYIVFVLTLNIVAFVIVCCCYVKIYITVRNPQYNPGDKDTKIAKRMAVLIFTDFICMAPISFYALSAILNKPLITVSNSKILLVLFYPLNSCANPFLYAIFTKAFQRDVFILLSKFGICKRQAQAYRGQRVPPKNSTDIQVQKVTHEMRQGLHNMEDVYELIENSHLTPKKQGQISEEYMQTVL
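HEK 293 cells stably expressing TSHR and a modified CNG channel, with CNG-only parental cells as counterscreen, were preloaded 60 min at room temperature with membrane potential dye containing 100 uM RO 20-1724. Compound exposure was 30 min, and depolarization was read as fluorescence at 590 nm.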
HEK293 cAMP ctrl – raises cAMP in parental HEK293 cells, TSHR agonist counter-screen; parental HEK293 CNG cAMP sensor, membrane potential fluorescence; Potency, µM (titrated, usually from 57.1 µM), without a hit: at the highest dose activation, most hits filed as activators; 73,000 compounds, 2.5% hits; AID 938; active = well fitted activation curve with a large enough effect; inconclusive = small, poorly fitted or top-dose-only effect; inactive = no such curve, though single readings can be large or run the other way; note: % of control where 0% means no effect; nearly all actives have a fitted effect of over 55% in size
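Parental HEK 293 cells stably expressing a cAMP-gated CNG channel were loaded with membrane potential dye containing 100 uM RO 20-1724 for 60 min. Compound added for 30 min; depolarization read as fluorescence intensity at 590 nm.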
IkB signaling – IkB pathway inhibition in ABC-DLBCL cells; AID 445; Potency, µM (titrated, usually from 57.1 µM), inactives show at the top dose IkBa stabilization activation; ABC-DLBCL IkBa-CBG/CBR dual luciferase ratio, 4 h; response scale: scaled: untreated 0%, proteasome inhibitor 100%; 110,000 compounds, 0.04% hits; active = well fitted curve in the direction sought with a large enough effect in the signal ratio, not every such curve was filed as active; inconclusive = small, poorly fitted or top-dose-only effect, or a change in a side signal; the % refers to the signal ratio;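 note: the direction sought is a rising ratio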
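Luminescence ratio of IκBα-fused green versus native red beetle luciferase in OCI-Ly3 cells, 4 h post-doxycycline with compound; red signal alone, scaled from basal (0%) to zero light (-100%), flagged nonspecific or cytotoxic effects.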
Hsp90 Hop PPI – changes Hsp90-Hop TPR2A binding signal, up or down. AlphaScreen TPR2A-His6 binding biotin-Hsp90 C-terminal peptide. Potency, µM (doses to about 57 µM), for the others: at the top dose activity change, negative = inhibition. 71,000 compounds, 0.44% hits. AID 595; active = well fitted curve in either direction with a large enough effect; inconclusive = small, poorly fitted or top-dose-only effect, or another doubt; note: % is set by controls: 0 for no effect and ±100 for the full control effect
* hit, by the source's call; [ ] = remark or other dose. Potency is the fitted concentration of half-maximal effect.

CCOC(=O)c1c(C)n(COCCO)c2ccc(O)cc12 was read as CRE Fsk mod inconclusive, TSHR agonist -1%, HEK293 cAMP ctrl -3%, IkB signaling inconclusive and Hsp90 Hop PPI -2%.
`ClC1=C(Cl)C(Cl)(Cl)C(Cl)=C1Cl` gave CRE Fsk mod -12%, TSHR agonist inconclusive, HEK293 cAMP ctrl 12%, IkB signaling 5% and Hsp90 Hop PPI -2%.
Screening O=c1cccc2n1C[C@H]1C[C@@H]2CN(CCO)C1 returned CRE Fsk mod 0%, TSHR agonist 0%, HEK293 cAMP ctrl -1%, IkB signaling 0%[11.4 µM] and Hsp90 Hop PPI 6%.
For c1cnc(N2CCCC3(CCNCC3)C2)nc1 the results were CRE Fsk mod -2%, TSHR agonist 2%, HEK293 cAMP ctrl 9%, IkB signaling 2%[11.4 µM] and Hsp90 Hop PPI -2%.
Screening COc1cc(CCN)c(OC)c(OC)c1 returned CRE Fsk mod 4%[7.6 µM], TSHR agonist -6%[11.4 µM], HEK293 cAMP ctrl 10%[11.4 µM], IkB signaling -1%[11.4 µM] and Hsp90 Hop PPI 1%[11 µM].
CCCCn1c(O)c(C=NC2CC3CCC2(C)C3(C)C)c(=O)[nH]c1=O (configuration not stated) was read as CRE Fsk mod 13µM*, TSHR agonist 28%, HEK293 cAMP ctrl 8%, IkB signaling -1% and Hsp90 Hop PPI -6%.
For c1ccc(N2CC3(CCNCC3)C2)cc1 the results were CRE Fsk mod -6%, TSHR agonist inconclusive, HEK293 cAMP ctrl 10µM*, IkB signaling 0%[11.4 µM] and Hsp90 Hop PPI -3%.
For COc1cc(C=C(C#N)C#N)cc(O)c1O the results were CRE Fsk mod -1%, TSHR agonist -7%, HEK293 cAMP ctrl -11%, IkB signaling 3% and Hsp90 Hop PPI inconclusive.
Screening CC(C)c1nccn1Cc1ccc(Cl)cc1Cl returned CRE Fsk mod 0%[7.6 µM], TSHR agonist inconclusive, HEK293 cAMP ctrl 3.2µM*, IkB signaling 3%[11.4 µM] and Hsp90 Hop PPI 3%[11 µM].
Screening NC(N)=Nc1ccc2[nH]c3c(c2c1)C[C@]1(O)[C@@H]2Cc4ccc(O)c5c4[C@]1(CCN2CC1CC1)[C@H]3O5 returned CRE Fsk mod -1%, TSHR agonist inconclusive, HEK293 cAMP ctrl 0.016µM*, IkB signaling 0% and Hsp90 Hop PPI -23%.
For CCC(=Nc1ccc(OC)cc1OC)c1c(O)[nH]c(=O)[nH]c1=O the results were CRE Fsk mod 13µM*, TSHR agonist 7%[11.4 µM], HEK293 cAMP ctrl -2%, IkB signaling -2% and Hsp90 Hop PPI -4%.
`c1cc(N2CCCC3(CCNCC3)C2)ccn1` gave CRE Fsk mod 3%, TSHR agonist inconclusive, HEK293 cAMP ctrl 2.5µM*, IkB signaling 3%[11.4 µM] and Hsp90 Hop PPI -4%.
For C[N+]1(C)CCc2cc3c(cc2[C@@H]1[C@@H]1OC(=O)c2c1ccc1c2OCO1)OCO3 the results were CRE Fsk mod 1%, TSHR agonist -3%, HEK293 cAMP ctrl 8%, IkB signaling -2% and Hsp90 Hop PPI -1%.
Screening C=CCCN1C[C@@H]2C[C@H](C1)c1cccc(=O)n1C2 returned CRE Fsk mod inconclusive, TSHR agonist -5%, HEK293 cAMP ctrl 3%, IkB signaling 2%[11.4 µM] and Hsp90 Hop PPI -6%.
CCN(CC)c1ncnc2c1ncn2[C@@H]1O[C@@H](COP(=O)(O)OP(=O)(O)C(Br)(Br)P(=O)(O)O)[C@H](O)[C@H]1O was read as CRE Fsk mod -2%, TSHR agonist 2%, HEK293 cAMP ctrl 1%, IkB signaling 0% and Hsp90 Hop PPI 0%.
Screening CCC(=O)O[C@H]1CC[C@H]2[C@@H]3CCC4=CC(=O)CC[C@]4(C)[C@H]3CC[C@]12C returned CRE Fsk mod inconclusive, TSHR agonist inconclusive, HEK293 cAMP ctrl 16µM*, IkB signaling -2%[25.6 µM] and Hsp90 Hop PPI 2%[26 µM].
`CC(C)(O)[C@H]1[C@H]2OC(=O)[C@@H]1[C@]1(O)C[C@H]3O[C@]34C(=O)O[C@H]2[C@]14C` (tested in a mixture with another compound) gave CRE Fsk mod 0%, TSHR agonist 9%, HEK293 cAMP ctrl 5%, IkB signaling -1% and Hsp90 Hop PPI -2%.
Screening Cn1cccc1CN1CCN(C(=O)COc2ccccc2)CC1 returned TSHR agonist 8% and HEK293 cAMP ctrl -3%.
Screening COc1ccc(C2=NCC(=O)N(CC(=O)NCc3ccco3)c3sc4c(c32)CCCC4)cc1 returned CRE Fsk mod inconclusive, TSHR agonist 16µM*, HEK293 cAMP ctrl 19%, IkB signaling inconclusive and Hsp90 Hop PPI -16%.
`C=C1C/C(=C\C)C(=O)O[C@@H]2CCN3CC=C(COC(=O)[C@]1(C)O)[C@H]23` gave CRE Fsk mod -12%, TSHR agonist -1%, HEK293 cAMP ctrl 3%, IkB signaling 2%[11.4 µM] and Hsp90 Hop PPI -5%.
For C=C(C)[C@H]1Cc2c(ccc3c2O[C@H]2COc4cc(OC)c(OC)cc4[C@@H]2C3=O)O1 the results were CRE Fsk mod 13%, TSHR agonist inconclusive, HEK293 cAMP ctrl inconclusive, IkB signaling inconclusive and Hsp90 Hop PPI -25%.
CCNC(=O)C1OC(n2cnc3c(N)ncnc32)C(O)C1O (configuration not stated) was read as TSHR agonist inconclusive and HEK293 cAMP ctrl 0.63µM*.
For C[C@@H]1[C@H]2C=C[C@@H]1[C@@H](c1c3ccc(=O)c(O)c-3oc3c(O)c(O)ccc13)[C@@H]2C(=O)O the results were CRE Fsk mod -14%[7.6 µM], TSHR agonist 7%[11.4 µM], HEK293 cAMP ctrl 2%[11.4 µM], IkB signaling -1%[11.4 µM] and Hsp90 Hop PPI inconclusive.
For CC(C)(C)c1cc(C=C(C#N)C#N)cc(C(C)(C)C)c1O the results were CRE Fsk mod inconclusive, TSHR agonist inconclusive, HEK293 cAMP ctrl 0.79µM*, IkB signaling inconclusive and Hsp90 Hop PPI -18%.
For Cc1nn(-c2ccccc2)c2c1C(c1ccc3c(c1)OCO3)SCC(=O)N2 (configuration not stated) the results were CRE Fsk mod -2%, TSHR agonist 10µM*, HEK293 cAMP ctrl 13%, IkB signaling 2% and Hsp90 Hop PPI -5%.
`Cn1nc(-c2ccc(OCC(=O)N3CCN(Cc4ccccc4)CC3)cc2)c2ccccc2c1=O` gave CRE Fsk mod 0.016µM*, TSHR agonist inconclusive, HEK293 cAMP ctrl inconclusive, IkB signaling inconclusive and Hsp90 Hop PPI -2%.
For CCn1cnc2c(Nc3cccc(Cl)c3)nc(N[C@@H]3CCCC[C@H]3N)nc21 the results were CRE Fsk mod inconclusive, TSHR agonist inconclusive, HEK293 cAMP ctrl inconclusive, IkB signaling inconclusive and Hsp90 Hop PPI -16%.
